Laboratory results published in PubChem BioAssay (NCI).
This is part of a sample that, as a whole, favours compounds with a hit. Of some 83,000 tested, about 20% had one in any assay.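 Interpretation: 100, growth as untreated; towards 0, rising growth inhibition; 0, no net growth; 0 to -100, cell death. Compounds scoring below 10 were considered active.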 Unmarked numbers belong to inactive results. Calls of active or inactive are those of the source.

What was measured:
Test in all cases: NCI-60 one-dose screen, 48 h (100 = growth as untreated, 0 = no growth, -100 = all killed)
Settings in all cases: 10 µM unless noted
DU-145 prostate = tested on: DU-145 prostate
K-562 leukemia = tested on: K-562 leukemia
MALME-3M melanoma = tested on: MALME-3M melanoma
MDA-MB-231 breast = tested on: MDA-MB-231 breast
RXF 393 renal = tested on: RXF 393 renal
SF-268 CNS = tested on: SF-268 CNS
SF-295 CNS = tested on: SF-295 CNS
SF-539 CNS = tested on: SF-539 CNS
UACC-257 melanoma = tested on: UACC-257 melanoma
M14 melanoma = tested on: M14 melanoma

Row | Structure (SMILES) | growth (DU-145 prostate) | growth (K-562 leukemia) | growth (MALME-3M melanoma) | growth (MDA-MB-231 breast) | growth (RXF 393 renal) | growth (SF-268 CNS) | growth (SF-295 CNS) | growth (SF-539 CNS) | growth (UACC-257 melanoma) | growth (M14 melanoma)
1 | Cc1ncc(-c2ccnc(Nc3ccc(S(C)(=O)=O)cc3)n2)n1C(C)C | 4.62% (active) | 3.66% (active) | -47.7% (active) | -8.39% (active) | -50.9% (active) | 3.67% (active) | -0.591% (active) | -65.4% (active) | -28.3% (active) | -74.5% (active)
2 | O=C(CNc1nc2ccccc2s1)Nc1ccc(-c2nc3ccccc3s2)cc1 | 106% | 95.1% | 98.1% | 99.2% | 112% | 92.1% | 107% | 107% | 102% | 115%
3 | CC(=O)c1c(C)c2cnc(Nc3ccc(N4CCNCC4)cn3)nc2n(C2CCCC2)c1=O | 39.1% | 6.83% (active) | 2.27% (active) | 36.5% | -0.541% (active) | 46.7% | 70.3% | 27.4% | -11.7% (active) | 29.2%
4 | CC[C@@H]1C(=O)N(C)c2cnc(Nc3ccc(C(=O)NC4CCN(C)CC4)cc3OC)nc2N1C1CCCC1 | 9.68% (active) | 0.167% (active) | -15.9% (active) | 17% | -3.01% (active) | 15.5% | 11% | -82.4% (active) | -9.29% (active) | -25.9% (active)
5 | Cn1cc(-c2ncnc3ccc(-c4cnc(Cl)c(NS(C)(=O)=O)c4)cc23)c2ccccc21 | 25.2% | 48.4% | -13.6% (active) | 27.9% | -26.7% (active) | 27.5% | -9.66% (active) | -11.1% (active) | 5.53% (active) | 9.65% (active)
6 | COc1ccc2c(c1)cn1c3ccc(O)cc3nc(N)c21 | 24.1% | 11.1% | 31.2% | 23.6% | 3.22% (active) | 31.6% | 21.9% | -23.2% (active) | 60.4% | 10.4%
7 | CN(C[C@@H]1COCCO1)S(=O)(=O)Nc1ccc2ccc3ncc(-c4cnn(C)c4)cc3c(=O)c2c1 | 44% | 39.5% | 46% | 49.5% | -2.79% (active) | 35% | 19.3% | 0.172% (active) | 69.3% | 35.3%
8 | C=CC(=O)N1CCC(Oc2cc3c(Nc4ccc(Cl)c(Cl)c4F)ncnc3cc2OC)CC1 | 24.2% | 12.6% | 60.9% | 17.3% | -46.6% (active) | 8.38% (active) | 15.9% | -8.55% (active) | 24.4% | 28.8%
9 | CCCCOc1nc2cc(Cl)ccc2cc1/C=C/c1cc(/C=C/c2cc3ccc(Cl)cc3nc2OCCCC)n(-c2ccccc2)n1 | 101% | 91.7% | 92.8% | 82.3% | 81.6% | 74.9% | 52.4% | 91.9% | 67% | 99.3%
10 | COc1ccc2c(OCc3nnc4ccc(-c5ccccc5)nn34)ccnc2c1 | 109% [2.5 µM] | 93.1% [2.5 µM] | 97.8% [2.5 µM] | 106% [2.5 µM] | -13.9% [2.5 µM] (active) | 109% [2.5 µM] | 63.4% [2.5 µM] | 95.1% [2.5 µM] | 120% [2.5 µM] | 104% [2.5 µM]
11 | C/C(=N\NC(=O)Cn1c(-c2ccc(S(C)(=O)=O)cc2)nc2ccccc21)c1ccc(Cl)cc1 | 112% | 80.7% | 102% | 90.2% | 92.2% | 91.3% | 90% | 106% | 88.8% | 94%
12 | O=C(c1ccc(/C=C/c2n[nH]c3ccccc23)cc1)N1CCNCC1 | 39.6% | 12.4% | 10.4% | 27.1% | -15.4% (active) | 39.2% | 51.4% | -12% (active) | 35.9% | 27.8%
13 | Cc1cccc(Cl)c1NC(=O)c1cnc(Nc2cc(N3CCOCC3)cc(N3CCOCC3)c2)s1 | 3.54% (active) | 5.18% (active) | 61.3% | 20.5% | -30% (active) | 34% | 34% | 6.88% (active) | 64.3% | 35.9%
